Screening data as filed in PubChem BioAssay.
IL1B secr inh = blocks inflammasome-driven IL-1 beta release; THP-1 LPS/ATP IL-1B secretion, AlphaLISA, 16 h; hits give low values; activity change, % at 57.5 µM; 360,000 tested, 4.7% active; in the data active means activity change below about -50%; inconclusive means mostly about -30% to -49%
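Secreted IL-1B measured by AlphaLISA bead assay after 16 h compound exposure of THP-1 cells; compounds (final up to 57.5 uM) added 1 h before LPS (250 ng/mL) and ATP (1.25 mM) stimulation; lower signal means less secretion.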
HT1080-NT tox = kills 2HG-producing HT-1080-NT fibrosarcoma cells. HT-1080-NT fibrosarcoma viability, CellTiter-Glo ATP luminescence, 48 h. Potency, µM (doses to about 46.1 µM), for the others: top-dose activity, negative = less viability, actives largely listed as cytotoxic. 360,000 tested, 1.6% active. AID 686970;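 further: NT is the 2HG producing partner of a matched IDH1 knockdown line; potency means the concentration at half of the fitted maximal effect; 0% = DMSO-treated cells and -100% = media-only wells without cells; nearly all actives have a fitted effect of over 55% in size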
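Viability by CellTiter-Glo luminescence after 48 h compound exposure at 37C of HT-1080-NT cells (750/well, RPMI, 5% FBS). % activity scaled between DMSO wells and medium-only wells, then curve-fitted and categorized by curve class.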
HT1080 IDH1KD tx = HT-1080 IDH1 knockdown cell toxicity (counter line); HT-1080 IDH1 knockdown viability, ATP luminescence, 48 h; Potency, µM (series often up to 46.1 µM), without a hit: at the top dose activity, negative = toxicity, actives largely listed as cytotoxic; 360,000 tested, 2% active; AID 686971;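 further: potency means the concentration at half of the fitted maximal effect; 0% = DMSO wells and -100% = cell-free medium wells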
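Knockdown cells (IDH1KD HT-1080) received compounds 2 h after plating at 750 cells/well and were kept 48 h at 37 °C in 5% FBS RPMI. A CellTiter-Glo luminescence read gave % activity for curve fitting.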
DT40 TDP1 CPT = growth inhibition of DT40 Tdp1-/-;hTDP1 cells with camptothecin (screen for TDP1 inhibitors); chicken DT40 Tdp1-/-;hTDP1 cells + 20 nM CPT, ATP luminescence, 48 h; Potency, µM (series often up to 46.2 µM), without a hit: at the highest dose activity change, negative = growth inhibition, hits mostly inhibitors; 420,000 tested, 12% active; AID 686979; further: potency means the concentration at half of the fitted maximal effect; nearly all actives have a fitted effect of over 55% in size
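Cell growth measured by CellTiter-Glo luminescence after a minimum 48 h, 37 C compound exposure with 20 nM CPT in Tdp1-knockout DT40 cells stably expressing hTDP1, seeded 400/well; qHTS titration format.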
DT40 TDP1 no CPT = qHTS for Inhibitors of human tyrosyl-DNA phosphodiesterase 1 (TDP1): qHTS in cells in absence of CPT; DT40 Tdp1-/- hTDP1 cells, no CPT, ATP luminescence, 48 h; Potency, µM (series often up to 46.2 µM), without a hit: at the highest dose activity change, negative = growth inhibition, most hits filed as inhibitors; 420,000 tested, 15% active; AID 686978, 2013; further: potency means the concentration at half of the fitted maximal effect; nearly all actives have a fitted effect of over 55% in size
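Compound effects on proliferation are scored in DT40 Tdp1-/-;hTDP1 cells in the absence of CPT. ATP levels (CellTiter-Glo luminescence) are recorded after a ≥48 hr, 37 °C incubation.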
Numbers without * were called inactive; ? = inconclusive; · = not tested or not shown; [ ] = another dose, or the depositor's remark. In the library only some 19% were active in any assay of this set; here they are far more common. Unless noted, the call rests on the fitted dose curve; in most records, active means well fitted curve in the direction sought with a large enough effect; inconclusive means small, poorly fitted or top-dose-only effect, or another doubt; inactive means no such curve, though single readings can be large; an effect the other way counts as inactive or inconclusive. Unless noted, on the % scale 0 is the no-effect control and ±100 the full control effect.

SMILES | IL1B secr inh | HT1080-NT tox | HT1080 IDH1KD tx | DT40 TDP1 CPT | DT40 TDP1 no CPT
CCC1(C2CCN(Cc3ccoc3)CC2)NC(=O)N(CC2COc3ccccc3O2)C1=O (configuration not stated) | · | · | · | -12% | -24%
S=C(NCCc1ccccc1)N1CCN(Cc2ccccc2)CC1 | -3 | -15% | -2% | 29µM* | ?
CCc1nnc(NC(=O)CSc2nnc(-c3ccccc3NC(=O)c3ccccc3)o2)s1 | 31 | 13µM* | -25%[9.24 µM] | -22% | -3%
COC(=O)c1cc(NS(=O)(=O)c2ccc(OC)c(OC)c2)ccc1Cl | 25 | -5% | -5% | -29% | ?
COC(=O)c1c(NC(=O)CSc2n[nH]c(N)n2)sc(C)c1C | -11 | -12% | -5% | 5% | 0%
COc1cc(/C=N/NC(=O)c2ccc(Cl)c(S(N)(=O)=O)c2)ccc1OCC(N)=O | 19 | -27% | -8% | 3% | -6%
COc1ccc(Cl)cc1C(=O)NNC(=O)CN1C(=O)C2CC=CCC2C1=O (configuration not stated) | 0 | -1% | 3% | -5% | 11%
CCCCNC(=O)[C@@H]1CC=C[C@@H]2CCN(Cc3ccc(Cl)c(Cl)c3)C(=O)[C@@H]21 | -7 | 19% | -9% | 11µM* | 8.9µM*
CC(=O)c1ccc(OCC(=O)OCC(=O)c2ccc(S(=O)(=O)N3CCCCC3)cc2)cc1 | -3 | 6% | 4% | -6% | -3%
Cc1cc2cc(C)c3nnc(SCC(=O)Nc4ccc(S(=O)(=O)N5CCCCC5)cc4)n3c2cc1C | 34 | -1% | 0% | ? | 3%
CCN(CC)CCNC(=O)c1ccc(NC(=O)C2CCN(c3ncnc4sc(C)c(C)c34)CC2)cc1 | -8 | ? | ? | 18µM* | 23µM*
CCC1=[N+](CC(=O)c2ccc(Br)cc2)CCn2c(C)ccc21 | 2 | -9% | -7% | ? | 10µM*
Nc1cc(=O)[nH]c(SCC(=O)N2N=C(c3ccc(Cl)cc3)CC2c2ccco2)n1 (configuration not stated) | -26 | -19% | -19% | 18µM* | ?
CCC1(C)Cc2ccccc2-c2nc(NCCCO)n(-c3ccccc3)c(=O)c21 (configuration not stated) | -6 | -1% | -11% | 2.1µM* | 4.1µM*
CCOC(=O)c1c(S(=O)(=O)Nc2ccc(C)cn2)c(C)n(C)c1C | 0 | 3% | 10% | ? | ?
CCC1CN(C(=O)NCc2cccc(OC)c2)c2cc(Cl)ccc2O1 (configuration not stated) | 0 | -2% | -6% | 15µM* | ?
CC(C)C(=O)Nc1ccc(NC(=O)c2cccnc2)cn1 | -8 | 21% | 25% | 7% | 9%
COc1ccccc1Cn1c(=S)[nH]c2cc(C(=O)NCC(OC)OC)ccc2c1=O | -5 | 5% | 9% | ? | -13%
Cc1ccc2nc(SCC(=O)NNC(=O)c3ccccc3)[nH]c2c1 | 76 | 6% | 10% | -13% | -5%
Cn1c(=O)c2[nH]c(CSCc3ccccc3)nc2n(C)c1=O | 0 | 11% | 15% | ? | ?
C#CCNC(=O)C[C@@H]1C[C@@]2(C(=O)OCC)CCCC=C2N(CCC2=CCCCC2)C1=O | 28 | 4% | -5% | 13µM* | 15µM*
O=C(NC(=S)Nc1ccc(Cl)cn1)c1cc([N+](=O)[O-])ccc1N1CCOCC1 | -1 | -5% | 3% | -3% | 4%
O=C(c1ccco1)N1CCN(C(=O)c2ccco2)CC1 | -6 | 23% | 2% | 10% | 1%
O=C([O-])c1ccccc1-[n+]1c(-c2ccccc2)cc(-c2ccccc2)cc1-c1ccccc1 | 10 | -15% | -17% | 4.6µM* | 5.8µM*
O=C(c1csc2ccccc12)N1CCN(c2ccc(Cl)c(Cl)c2)CC1 | -13 | 1% | 22% | 21µM* | 23µM*
Cn1c(=O)c2cc(NC(=S)NC3CCCCC3)ccc2n1-c1ccccc1 | -10 | -2% | -14% | ? | ?
CCCn1c(SCC(=O)N(CC)c2c(N)n(Cc3ccccc3)c(=O)[nH]c2=O)nnc1-c1ccncc1 | -10 | -4% | -4% | -9% | -4%
